Shown are actives, neighbours in structure and some others; about 19% of the full set was active somewhere.
Pf growth 96h – P. falciparum growth inhibition at 96 hours; hit rate 6.9% among 320,000; Potency, µM (titrated, usually from 28.7 µM), usual class: inhibitors; AID 504834; P. falciparum luciferase reporter growth, 96 h
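Parasite growth measured via integrated firefly luciferase reporter in P. falciparum. Infected erythrocytes at 2% hematocrit, 0.05% parasitemia final were treated 96 hours at 37 C under 5% CO2, and luminescence was read.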
Shiga inhibitor – blocks Shiga toxin action in Vero cells; AID 2315; hit rate 9.2% among 290,000; inhibition, % at 38.7 µM; Vero cells, Shiga toxin protein synthesis inhibition reporter; in the data active = inhibition mostly above about 28%, no sharp cut-off; inactive = mostly below about 43%
SARS PLpro yeast – blocks SARS-CoV papain-like protease in a yeast assay; S. cerevisiae expressing SARS-CoV PLpro, growth rescue; Potency, µM (highest dose often 32.9 µM), hits mostly activators; hit rate 0.19% among 330,000; AID 485353; calls by dose curve; note: nearly all actives have a fitted effect of over 55% in size
CHX counter – counter-screen for Shiga toxin inhibitors: cycloheximide protein synthesis inhibition. cell reporter, cycloheximide protein synthesis inhibition counterscreen. max response, %. hit rate 12% among 300,000. AID 2314; in the data active = max response mostly above about 13%, no sharp cut-off; inactive = mostly below about 14%; note: read at 38.3 µM for the half of the compounds with a filed dose
AMA1 RON2 block – disrupts binding of P. falciparum AMA1 to RON2 | AlphaScreen AMA1-biotinylated RON2 peptide binding | Potency, µM (highest dose often 58.2 µM), actives largely listed as inhibitors | hit rate 0.2% among 360,000; note: nearly all actives have a fitted effect of over 45% in size
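AMA1 (3D7) with his tag at 25 nM final met compounds first, then biotinylated RON2 peptide at 25 nM; detection used donor plus acceptor beads, 10 µg/mL apiece, read by AlphaScreen after 30 min at room temperature.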
Pf growth 48h – inhibits P. falciparum growth in the first generation, 48 h; hit rate 5.9% among 310,000; P. falciparum luciferase growth in erythrocytes, 48 h; Potency, µM (doses to about 28.7 µM), actives largely listed as inhibitors; AID 504832
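Cell-based growth assay: transgenic P. falciparum expressing firefly luciferase, cultured in red cells within RPMI 1640 containing 0.5% w/v Albumax, 24 mM bicarbonate and gentamycin. A drop in luciferase activity indicates inhibition.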
Numbers stand for hits; - = inactive; ? = inconclusive; . = no result shown; + = active, no number; [ ] = remark or other dose. Unless noted, calls come from the whole dose curve; as a rule, active = well fitted curve in the direction sought with a large enough effect; inconclusive = small, poorly fitted or top-dose-only effect, or another doubt; inactive = no such curve, though single readings can be large; an effect the other way counts as inactive or inconclusive.

SMILES	Pf growth 96h	Shiga inhibitor	SARS PLpro yeast	CHX counter	AMA1 RON2 block	Pf growth 48h
CC(C)CNC(=O)C(=O)NCCC1CCCCN1S(=O)(=O)c1cccs1 (stereo not drawn)	-	.	-	.	-	-
Clc1ccc(-n2cnnn2)cc1	?	-	-	-	-	-
COc1ccccc1OCCCn1c(=O)oc2ccc(C)cc21	.	-	-	-	-	-
COC(=O)C(Cc1ccc(O)cc1)N1Cc2ccccc2C1=O (stereo not drawn)	-	42	-	41	-	-
Cc1ccc(OCC(=O)OCC(=O)c2cccc([N+](=O)[O-])c2)cc1C	?	-	-	-	-	-
C/C(=N\NC(N)=S)c1ccc2c(c1)OCCO2	?	42.9	-	26.5	-	-
O=C1C([N+](=O)[O-])=C(O)c2cccc3cccc1c23	-	-	-	11.1	.	-
CCOc1ccccc1-c1ccc(C(=O)O)s1	.	+	.	44	.	.
CC(C)C(C)(C#N)NC(=O)CSc1nc2scc(-c3ccc(F)cc3)c2c(=O)n1Cc1ccccc1 (stereo not drawn)	4.7µM	-	-	-	-	9.3µM
c1cnc(Sc2ccc3nnnn3n2)nc1	-	-	-	-	-	-
Nc1ccc(Nc2nc(-c3cccs3)cs2)cc1	-	-	-	-	-	?
COc1ccccc1-c1ccc(Nc2ccc(C(=O)N3CCOCC3)cc2)nn1	-	-	-	-	-	-
Cc1ccc(-n2c(C3CC3c3ccc(Cl)cc3)n[nH]c2=S)cc1 (stereo not drawn)	9.3µM	-	?	-	-	.
CC12CCC(C(=O)Nc3cccc(Cl)c3)(C(Br)C1=O)C2(C)C (stereo not drawn)	14.7µM	-	-	-	-	?
c1csc(-c2csc(-c3cccs3)n2)c1	-	118.4	?	30.0	-	-
Cc1ccc(NC(=O)c2ccc(OC(=O)COc3cccc(Cl)c3)cc2)cc1	?	51	-	36	-	-
CC(=O)Nc1ccc(C(=O)NC2CCSc3ccccc32)cc1 (stereo not drawn)	-	-	-	14	-	-
O=C(Cc1cccs1)N/N=C/C=C/c1ccccc1	-	58.7	-	25.4	-	-
Cn1c(CS(=O)Cc2c(Cl)cccc2Cl)nnc1SCc1c(Cl)cccc1Cl (stereo not drawn)	4.7µM	-	-	-	-	?
CC(C)c1nc(SCC(=O)c2ccc(F)cc2)c2ccccc2n1	-	-	-	20.3	-	?
CCCCn1nnnc1SCC(=O)Nc1ccc2c(c1)OCCO2	?	-	-	-	-	-
COc1ccc(S(=O)(=O)N2CCCCC2c2cc(C(=O)Nc3ccc4c(c3)OCO4)no2)cc1 (stereo not drawn)	.	.	.	.	-	.
CC1CCCN(CCCOc2ccccc2-c2ccccc2)C1 (stereo not drawn)	-	-	-	-	-	-
Cc1ccc(C)c(NC(=O)C2CCCC2)c1	.	.	.	.	-	.
O=C(O)c1ccc(N2CCCS2(=O)=O)cc1	-	-	-	-	-	-
SMILES	Pf growth 96h	Shiga inhibitor	SARS PLpro yeast	CHX counter	AMA1 RON2 block	Pf growth 48h
O=C(NCc1ccccc1Cl)C1CCN(C(=O)c2ccco2)CC1	?	-	-	-	-	-
O=C(CCc1ccccc1)c1c(O)cc(O)cc1O	-	-	-	+	-	-
CC(=O)Nc1ccc(NC(=S)NC(=O)c2cc3ccccc3o2)cc1	-	-	-	-	-	-
CC1(C)CN(c2ccccc2)C(=O)[C@H]1CC(=O)Nc1ccccc1	.	.	.	.	-	.
Cn1nc(C(=O)N2CCN(c3ccccc3F)CC2)c2c1-c1ccccc1S(=O)(=O)C2	-	-	-	-	-	-
CC(=O)O[C@@H]1C[C@H]2C(C)(C)C(=O)C=C[C@]2(C)[C@H]2CC[C@@]3(C)[C@H](c4ccoc4)OC(=O)[C@H]4O[C@]43[C@@]21C	3.3µM	-	-	-	-	1.7µM
COc1ccc(C(=O)Oc2ccc(/C=N/Nc3ccc(Cl)c(C(=O)O)c3)cc2OC)cc1	-	93	-	21	-	-
O=C(COC(=O)c1ccc2c(c1)OCCO2)Nc1ccc(F)cc1	-	.	-	.	-	-
COC(=O)C1=C/CCCN(C(c2ccccc2)c2ccccc2)/C=C\1C(=O)OC	.	.	.	.	-	.
CC1CCCN(CCCNC(=O)C2CC(=O)N(c3ccc(F)c(Cl)c3)C2)C1 (stereo not drawn)	-	-	-	-	-	15µM
c1cncc(-c2csc(-c3cccnc3)n2)c1	-	-	-	-	-	-
C/C(=N\NC(=O)CSc1nc(C)cc(C)n1)c1ccc2c(c1)OCCO2	?	84.0	-	37.6	-	-
Cc1cnc2c(N)cc(C)c(C)c2c1	.	.	.	.	-	.
COc1ccc(OC)c(C(=O)NC2CCSc3ccccc32)c1 (stereo not drawn)	?	-	-	-	-	?
COc1cccc(-n2nnc3c(=O)n(CC(=O)NC4CCCC4)cnc32)c1	0.33µM	-	-	-	-	-
O=S(=O)(c1cccc2ccccc12)N1CCC2CC1c1cc(Cl)ccc12 (stereo not drawn)	.	.	.	.	-	.
COc1cc(/C=N/Nc2ccc(Cl)c(C(=O)O)c2)ccc1OC(=O)c1ccco1	-[5.75 µM]	68	-	37	-	-
Oc1ccccc1C=NCC(O)c1ccccc1 (stereo not drawn)	-	-	-	-	-	-
C=C1CCN(CC(=O)OC)S(=O)(=O)c2ccccc21	?	-	-	-	-	-
CNc1ncnc2ccc(-c3c(C)noc3C)cc12	-	.	-	.	.	-
CNC(=S)N/N=C1\C(=O)c2cccc3cccc1c23	?	-	-	22.8	-	-
C[C@H](NC(=O)NCc1cccs1)C(=O)O	-[5.75 µM]	-	-	-	-	-
OCc1ccccc1SSc1ccccc1CO	.	.	.	.	-	.
O=C(NNC(=S)Nc1ccc(C(=O)O)c(O)c1)c1ccncc1	.	.	.	.	-	.
CCc1ccc(N(C(=O)c2snc(C(N)=O)c2N)C(C(=O)NC2CCCC2)c2ccncc2)cc1 (stereo not drawn)	-	-	-	-	-	?
CCOC(=O)COc1ccccc1C(=O)c1cnn(-c2ccccc2)c1	-	111	-	59	-	.
Cc1ccccc1-c1cnc2c(c1)C(=O)N([C@H](C)CO)C[C@@H](C)[C@H](CN(C)C(=O)c1ccncc1)O2	.	.	.	.	-	.

Bioassay records (PubChem)
